Results filed as inconclusive are left out. Entries that show only a call come without a potency. Values without a mark were called inactive. The source made the active and inactive calls. Calls come from the whole dose curve; as a rule, active = well fitted curve in the direction sought with a large enough effect; inconclusive = small, poorly fitted or top-dose-only effect, or another doubt; inactive = no such curve, though single readings can be large; an effect the other way counts as inactive or inconclusive.
Key:
[1] = qHTS of pediatric cancer cell lines to identify multiple opportunities for drug repurposing: Primary screen for NB1643 cells (AID 1347099); note: nearly all actives have a fitted effect of over 50% in size
How it was run: (§1)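 Primary screen of approved and investigational compounds on cells in growth media at 37 degrees C, 5% CO2. MIPE set at 11-point and NPC set at 8-point dilutions; viability scored by ATP-based luminescence at 48 hours.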

[2] = qHTS of pediatric cancer cell lines to identify multiple opportunities for drug repurposing: Primary screen for LAN-5 cells (AID 1347100)
How it was run: (§2)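 Cells (500-1,000/well) rested 5 h, then received compounds for 48 h; metabolically active cells were measured by CellTiter-Glo luminescence. Final concentrations spanned up to 46 µM (MIPE, 11-point) or 0.59 nM-46 µM (NPC, 8-point) in primary screens, 11-point in follow-ups.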

[3] = qHTS of pediatric cancer cell lines to identify multiple opportunities for drug repurposing: Primary screen for BT-12 cells (AID 1347101); note: nearly all actives have a fitted effect of over 25% in size
How it was run: as §2

[4] = qHTS of pediatric cancer cell lines to identify multiple opportunities for drug repurposing: Primary screen for Rh18 cells (AID 1347102); note: nearly all actives have a fitted effect of over 65% in size; note: potency is the fitted concentration of half-maximal effect
How it was run: as §2

[5] = qHTS of pediatric cancer cell lines to identify multiple opportunities for drug repurposing: Primary screen for OHS-50 cells (AID 1347103); note: nearly all actives have a fitted effect of over 40% in size; note: potency is the fitted concentration of half-maximal effect
How it was run: as §2

[6] = qHTS of pediatric cancer cell lines to identify multiple opportunities for drug repurposing: Primary screen for MG 63 (6-TG R) cells (AID 1347105); note: nearly all actives have a fitted effect of over 50% in size
How it was run: as §1

[7] = qHTS of pediatric cancer cell lines to identify multiple opportunities for drug repurposing: Primary screen for control Hh wild type fibroblast cells (AID 1347106);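 note: series mostly up to about 46 µM; a drop in luminescence marks cytotoxicity and a rise apparent proliferation; nearly all actives have a fitted effect of over 55% in size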
How it was run: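 Viability after 48 h compound treatment at 37C, 500-1,000 cells/well, read as ATP luminescence with CellTiter-Glo. Primary screens used 11-point (MIPE, 0.78 nM-46 µM) or 8-point (NPC, 0.59 nM-46 µM) final concentrations; follow-up screens used 11-point dilutions.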

[8] = qHTS of pediatric cancer cell lines to identify multiple opportunities for drug repurposing: Primary screen for Rh30 cells (AID 1347107); note: series mostly up to about 46 µM; nearly all actives have a fitted effect of over 75% in size
How it was run: as §2

[9] = qHTS of pediatric cancer cell lines to identify multiple opportunities for drug repurposing: Primary screen for Rh41 cells (AID 1347108);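 note: series mostly up to about 46 µM; luminescence drop marks cytotoxic hits; nearly all actives have a fitted effect of over 70% in size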
How it was run: as §1

[10] = qHTS of pediatric cancer cell lines to identify multiple opportunities for drug repurposing: Primary screen for RD cells (AID 1347104); note: nearly all actives have a fitted effect of over 55% in size; note: potency is the fitted concentration of half-maximal effect
How it was run: as §1

[11] = qHTS of pediatric cancer cell lines to identify multiple opportunities for drug repurposing: Primary screen for SK-N-SH cells (AID 1347098); note: nearly all actives have a fitted effect of over 65% in size; note: potency is the fitted concentration of half-maximal effect
How it was run: as §2

Row | SMILES | Potency [1] | Potency [2] | Potency [3] | Potency [4] | Potency [5] | Potency [6] | outcome [7] | outcome [8] | Potency [9] | Potency [10] | Potency [11]
1 | CCN(CC)CCNC(C(=O)OCCC(C)C)c1ccccc1 (centres undefined) | inactive | inactive | inactive | inactive | inactive | inactive | inactive | inactive | inactive | – | –
2 | CCN(CC)CCOC(=O)C1(C2CCCCC2)CCCCC1 | inactive | inactive | – | inactive | – | inactive | inactive | inactive | inactive | inactive | –
3 | CC(=O)c1ccc2c(c1)N(CCCN(C)C)c1ccccc1S2 | inactive | inactive | inactive | – | – | – | inactive | inactive | inactive | – | –
4 | CC1=C(/C=C/C(C)=C/C=C/C(C)=C/C(=O)O)C(C)(C)CCC1 | inactive | inactive | inactive | inactive | 0.0309 µM (active) | – | inactive | – | inactive | inactive | –
5 | CCCCN(CCCC)CC(O)c1cc(Cl)cc2c1-c1ccc(Cl)cc1/C2=C/c1ccc(Cl)cc1 (centres undefined) | inactive | – | – | 21.1 µM (active) | – | inactive | inactive | inactive | inactive | – | inactive
6 | COc1cc(C)c(Cc2cnc(N)nc2N)cc1OC | – | – | inactive | inactive | inactive | inactive | inactive | inactive | inactive | inactive | inactive
7 | CN(C)CCC=C1c2ccccc2CCc2ccccc21 | inactive | – | – | – | – | inactive | inactive | inactive | inactive | – | –
8 | CCN(CC)C(C)CN1c2ccccc2Sc2ccccc21 (centres undefined) | inactive | inactive | inactive | inactive | inactive | inactive | inactive | inactive | inactive | inactive | –
9 | CC(O)COc1ccccc1 (centres undefined) | – | inactive | inactive | – | – | inactive | inactive | inactive | – | inactive | inactive
10 | CNC(=O)Oc1ccc2c(c1)[C@]1(C)CCN(C)[C@@H]1N2C | inactive | inactive | inactive | inactive | inactive | inactive | inactive | inactive | inactive | inactive | –
11 | CC(=O)O[C@@]12CO[C@@H]1C[C@H](O)[C@@]1(C)C(=O)[C@H](O)C3=C(C)[C@@H](OC(=O)[C@H](O)[C@@H](NC(=O)OC(C)(C)C)c4ccccc4)C[C@@](O)([C@@H](OC(=O)c4ccccc4)[C@H]21)C3(C)C | – | – | – | inactive | 0.0031 µM (active) | – | inactive | inactive | – | – | –
12 | CCCCN1CCCC[C@H]1C(=O)Nc1c(C)cccc1C | inactive | – | inactive | – | – | inactive | inactive | – | inactive | inactive | inactive
13 | Cc1cc2nc3c(=O)[nH]c(=O)nc-3n(C[C@H](O)[C@H](O)[C@H](O)CO)c2cc1C | inactive | – | inactive | inactive | inactive | inactive | inactive | inactive | inactive | inactive | –
14 | C[C@]12CC[C@@H]3c4ccc(O)cc4CC[C@H]3[C@@H]1CC[C@@H]2OC(=O)CCC1CCCC1 | inactive | – | – | inactive | – | – | inactive | inactive | inactive | – | inactive
15 | C[C@]12CC[C@@H]3c4ccc(O)cc4CC[C@H]3[C@@H]1CCC2=O | inactive | inactive | – | inactive | – | inactive | inactive | inactive | inactive | inactive | –
16 | CN(C)CCCN1c2ccccc2Sc2ccc(Cl)cc21 | – | – | – | – | 27.6 µM (active) | – | inactive | inactive | – | – | 6.12 µM (active)
17 | CSc1ccc2c(c1)C(N1CCN(C)CC1)Cc1ccccc1S2 (centres undefined) | inactive | – | – | – | – | – | inactive | – | inactive | – | 27.3 µM (active)
18 | Cc1c(Cl)cccc1Nc1ccccc1C(=O)O | – | inactive | inactive | inactive | inactive | inactive | inactive | inactive | inactive | inactive | inactive
19 | CNCCCC1c2ccccc2C=Cc2ccccc21 | inactive | – | – | – | 21.9 µM (active) | – | inactive | inactive | inactive | 26.6 µM (active) | –
20 | CC(=O)NC(Cc1ccccc1)C(=O)O (centres undefined) | inactive | – | inactive | inactive | – | – | inactive | inactive | inactive | – | –
21 | CC1(C)OC(=O)NC1=O | inactive | inactive | inactive | inactive | – | inactive | inactive | inactive | inactive | inactive | –
22 | O=C(CCCN1CCN(c2ccccn2)CC1)c1ccc(F)cc1 | inactive | inactive | – | inactive | – | inactive | inactive | – | inactive | inactive | –

From PubChem BioAssay (NCATS)
